Screen size: about 64,000 compounds; about 1,900 (3%) were called active.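 How the source made its calls: active means fluorescence rise, raw or as B-score row- and column-corrected plate score, outside the 99.7% band of its plate's samples, either direction; inactive means the rest.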 What follows is part of a selection rich in actives, with near analogues and random picks from the rest.

For the assay, the system named is Muscarinic acetylcholine receptor M1. Put plainly: direct activation of M1 receptor calcium signal – CHO-M1 cells, Fluo-4 calcium, agonist mode, primary screen (AID 626). Conditions: Fluo-4 calcium fluorescence, at 10 µM, hits give high values.
For the compound `O=C(c1cc2nc(-c3ccccc3)cc(-c3ccccc3)n2n1)N1CCC2(CC1)OCCO2`, the B-score is 6.7 (active). On to `Cc1cccc(-n2c(C)nc3cc(C(=O)N4CCC5(CC4)OCCO5)ccc32)c1`, for which the B-score was -0.0322 (inactive). `O=C(c1cc(-c2ccncc2)nc2ccccc12)N1CCC2(CC1)OCCO2`: the B-score is 0.114 (inactive). For `Cn1c(C(=O)N2CCC(C(=O)N3CCC4(CC3)OCCO4)CC2)cc2sccc21` the value was -0.378 (inactive). Then `Cc1ccc(P(=S)(c2ccc(C)o2)N2CCOCC2)o1`, with 0.695 (inactive).

(Values after PubChem BioAssay AID626 (Vanderbilt High Throughput Screening Facility, 2007).)
